USP28 block: inhibitors of human USP28 deubiquitinase. Ubiquitin carboxyl-terminal hydrolase 28 (Homo sapiens), Q96RU2. 47,000 tested, 3% active. purified USP28, Ub-rhodamine cleavage fluorescence, 30 min. inhibition, % at 25 µM. AID 1645857, 2021
USP30 inh: inhibitors of human USP30 deubiquitinase. purified USP30, Ub-rhodamine cleavage fluorescence. Ubiquitin carboxyl-terminal hydrolase 30 (Homo sapiens), Q70CQ3. 47,000 tested, 5.3% active. inhibition, % at 25 µM
USP8 inh: inhibitors of human USP8 deubiquitinase | purified USP8, Ub-rhodamine cleavage fluorescence, 30 min | 47,000 tested, 4.2% active | inhibition, % at 20 µM
USP17 inh: inhibitors of human USP17 deubiquitinase; Ubiquitin carboxyl-terminal hydrolase 17-like protein 5 (Homo sapiens), A8MUK1; purified USP17, Ub-rhodamine cleavage fluorescence, 3 h; inhibition, % at 50 µM; 47,000 tested, 6.5% active; AID 1645855, 2021
Target sequence (A8MUK1 whole entry, looked up): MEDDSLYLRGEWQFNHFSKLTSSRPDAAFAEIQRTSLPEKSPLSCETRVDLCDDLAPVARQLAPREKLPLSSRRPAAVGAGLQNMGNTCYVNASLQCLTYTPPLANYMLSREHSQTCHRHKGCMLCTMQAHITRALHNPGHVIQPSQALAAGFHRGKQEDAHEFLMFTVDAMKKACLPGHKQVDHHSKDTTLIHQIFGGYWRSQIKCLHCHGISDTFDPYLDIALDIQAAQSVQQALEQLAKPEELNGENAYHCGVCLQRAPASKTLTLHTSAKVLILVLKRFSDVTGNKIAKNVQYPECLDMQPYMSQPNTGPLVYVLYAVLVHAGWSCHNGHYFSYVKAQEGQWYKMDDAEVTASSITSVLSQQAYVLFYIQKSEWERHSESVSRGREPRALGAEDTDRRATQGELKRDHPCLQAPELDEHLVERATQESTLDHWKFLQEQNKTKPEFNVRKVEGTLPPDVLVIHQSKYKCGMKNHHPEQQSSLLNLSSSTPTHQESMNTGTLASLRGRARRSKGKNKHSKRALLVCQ
Numbers without * were called inactive; . = no result shown. A selection: hits, their analogues and other compounds. The true share with any hit is near 13%. No stated cut-off is given here; in the data, active means inhibition above about 30%; inactive means the rest.

SMILES	USP28 block	USP30 inh	USP8 inh	USP17 inh
CC1=C(c2ccc(F)cc2)S(=O)(=O)NC1=NCC(=O)Nc1ccc(F)cc1	-1	52*	6	0
Cc1ccc(C2CC(c3ccccc3)N(C(=O)C(C)C)c3ncnn32)cc1 (stereo unspecified)	13	40*	5	13
Cc1cccc(S(=O)(=O)N2CCc3nc4ccccc4n3CC2)c1	6	11	13	84*
COc1cc(OC)cc(C(=O)NCc2[nH]nc3ccccc23)c1	31*	19	2	9
CN1C(=O)C2(CCN(C(=O)Cc3cccc(F)c3)C2)c2ccccc21 (stereo unspecified)	-13	-25	-35	-18
O=C(NCc1ccccn1)c1cn(-c2ccc(Cl)cc2)nn1	0	1	-9	2
C[C@H](NC(=O)[C@@H]1Cc2c([nH]c3ccccc23)C2c3ccccc3C(=O)N21)C(=O)NCc1ccc2c(c1)OCO2 (stereo partly specified)	10	-49	28	34*
Cc1ccccc1NC(=O)C(C)n1c(=O)cc(-c2ccccc2)c2c(C)nn(C)c21 (stereo unspecified)	12	26	1	74*
CCOC(=O)c1noc2nc(C)nc(N3CCCC3)c12	-6	5	4	0
N#Cc1cccc(C(=O)N2CCc3nc(-c4ccccn4)nc(N4CCOCC4)c3C2)c1	9	25	-31	0
COc1cccc(CNC(=O)C(C)C2CCN(C(=O)c3cc4ccc(OC)cc4[nH]3)CC2)c1 (stereo unspecified)	14	13	-8	0
O=C(NCc1ccccn1)c1nc(-c2ccc3cc[nH]c3c2)no1	0	0	-40	0
CC(C)C(=O)N1CCCCCC1c1cc(-c2ccc(F)cc2)on1 (stereo unspecified)	3	16	15	1
Cc1[nH]c2ccccc2c1C(=O)C(C)Sc1ccc(S(=O)(=O)N2CCOCC2)cn1 (stereo unspecified)	5	6	1	-5
COc1ccc(-n2c(/C=C/c3cccc4ccccc34)nc3ccccc3c2=O)cc1	3	9	-6	-9
CC(C)C(=O)N1c2ncnn2C(c2ccccc2)CC1c1ccccc1 (stereo unspecified)	0	15	7	1
Cc1ccc2c(c1)[C@]1(C(=O)N2)[C@@H](C(=O)c2ccccc2)[C@]2(C(=O)Nc3ccccc32)[C@@H]2CCCN21	0	-3	0	52*
COCCNC(=O)Cn1c(=O)n(Cc2ccc(C(=O)NCc3ccc(C)cc3)cc2)c(=O)c2ccccc21	84*	90*	19	77*
CCOc1ccccc1NC(=O)Cn1c(-c2ccc3c(c2)OCO3)cn(-c2ccc(OC)cc2)c1=O	1	28	-8	52*
O=C(Cc1ccc(F)cc1)Nc1cc(-c2ccccn2)no1	20	25	18	13
CNC(=O)CC1NC(=O)c2csc(n2)-c2ccc(-c3nc(C4=NC(C(=O)N5CCCC5C(N)=O)CO4)cs3)nc2-c2csc(n2)-c2csc(n2)C(C(O)c2ccccc2)NC(=O)CNC(=O)c2nc(sc2COC)C(C(C)C)NC(=O)c2nc1sc2C (stereo unspecified)	42*	6	6	75*
O=S(=O)(c1cccc(Cl)c1)N1CCN(c2cnn3cnnc3c2)CC1	10	9	-10	43*
Cc1ccc(NC(=O)CC2C(=O)N(Cc3cccnc3)c3nc4ccccc4n32)c(C)c1 (stereo unspecified)	-10	0	-3	39*
Nc1ccc2oc(-c3cccc(-c4nc5cc(N)ccc5o4)n3)nc2c1	48*	68*	73*	53*
COCCn1c(=O)[nH]c2cc(C(=O)Nc3ccc(OC)c(Cl)c3)ccc2c1=O	2	22	25	10
SMILES	USP28 block	USP30 inh	USP8 inh	USP17 inh
O=C(c1nn2cccnc2c1Cl)N1CCC(c2noc3cc(F)ccc23)CC1	0	-13	-84	-5
N#Cc1cccc(S(=O)(=O)N2CCc3nc4ccccc4n3CC2)c1	17	51*	9	30*
CC(=O)c1ccc(NC(=O)C2CCN(S(=O)(=O)c3cccnc3)CC2)cc1	13	35*	14	14
Cc1cc(C(=O)CSc2nnc(Cn3cnc4ccccc43)n2-c2ccccc2Cl)c(C)n1C	-73	-292	-44	-57
Cc1ccc(-c2nc(SCC(=O)N3CCCC3)c3c(=O)n(C)c(=O)n(C)c3n2)cc1	7	39*	-16	16
Cc1ccc(NS(=O)(=O)c2ccc3c(c2)NC(=O)CC(C)S3)c(C)c1 (stereo unspecified)	23	13	24	18
O=C(c1ccc(F)cc1)N1CCN(c2ncnc3c2nnn3Cc2ccccc2)CC1	.	.	0	8
O=C(CN(CCc1ccccc1)S(=O)(=O)c1ccccc1)N1CCCC1	-3	-17	-17	-14
Cc1cccc(NC(=O)Cn2c(C)cc(=O)n3nc(-c4cccs4)nc23)c1	3	10	0	47*
CCn1cc(S(=O)(=O)N2CCCn3nc(-c4ccncc4)cc3C2)cn1	-15	-19	-38	-16
COc1ccccc1CNC(=O)Cn1c(=O)[nH]c2c(-c3ccccc3)c[nH]c2c1=O	-6	-110	-13	44*
O=C(CCC1CCCCC1)N1CCN(c2ncnc3c2nnn3Cc2ccccc2)CC1	14	32*	14	12
Cc1ccccc1NC(=O)Cn1c(=O)n(CC(C)C)c(=O)c2nscc21	-36	-179	38*	-8
Cc1nnn(C23CC4CC(CC(CC(=O)NCc5ccc6c(c5)OCO6)(C4)C2)C3)n1	-13	-15	-16	-24
CC(=O)c1cccc(NC(=O)C(=O)c2cn(CC(=O)N3CCOCC3)c3ccccc23)c1	-17	-124	-11	-1
O=C(C1CCC1)N1CCCC1c1ccnc(Nc2cnccn2)n1 (stereo unspecified)	1	1	44*	14
O=C(N[C@H]1[C@H](O)[C@H](O)C[C@@H]1c1ccncc1)c1ccncc1	0	0	1	-6
Cc1onc(-c2ccccc2)c1CNC(=O)C1CCN(c2nccc(C(F)(F)F)n2)CC1	.	.	0	76*
CCC1CCCCN1S(=O)(=O)c1ccc(C(=O)Nc2ccc(S(N)(=O)=O)cc2)cc1 (stereo unspecified)	35*	76*	9	60*
Cc1ccc(S(=O)(=O)NCCn2c(N)c(C#N)c3nc4ccccc4nc32)cc1	-46	-154	65*	40*
O=C(NCCN1CCCCC1)C1CCCN1c1nnc(N2CCCC2=O)s1 (stereo unspecified)	-7	-6	-9	2
O=C1CC(C(=O)Nc2cccc(F)c2)n2nc(SCc3ccccc3)nc2N1 (stereo unspecified)	16	43*	-1	1
O=S(=O)(c1ccccc1)N1CCCn2nnc(CN3CCCCC3)c2C1	-3	3	-146	-5
Cc1ccc(NC(=O)CCc2nc(CSc3nnc(-c4cccc(C)c4)o3)no2)cc1	-4	29	-62	1
c1cc(-c2noc(-c3ccoc3)n2)cc(-c2ccn[nH]2)c1	-20	-68	-13	0
Cc1noc(C)c1Cn1c(N2CCCC2)nc(-c2ccncc2)cc1=O	-26	-118	-42	-32

Screens: PubChem, Buhrlage Lab, Dana-Farber Cancer Institute and Novartis Institutes for BioMedical Research (Cambridge, Mass)
